Assay outcomes (PubChem BioAssay)
Anesthetic bind: binds horse apoferritin like a general anesthetic; Potency, µM (doses to about 77.5 µM), without a hit: at the highest dose activity change, negative = displacement, most hits filed as inhibitors; hit rate 0.074% among 350,000; apoferritin/1-aminoanthracene competitive binding, fluorescence; P02791; AID 485281; also: potency is read from the fitted curve at half-maximal effect; % is scaled to controls: 0 for no effect and ±100 for the full control effect; nearly all actives have a fitted effect of over 20% in size
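Steps: apoferritin (10 uM) was premixed with half-saturated 1-AMA in PBS, compounds were pin-transferred, plates stood 10 min at room temperature, fluorescence was read at 380/535 nm, and curves were fitted with a Hill equation.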
N370S GC: inhibitors or activators of N370S glucocerebrosidase for Gaucher disease; hit rate 0.092% among 330,000; Potency, µM (titrated, usually from 59.4 µM), inactives show at the highest dose activity change, negative = inhibition, most hits filed as inhibitors; AID 2101; N370S GC spleen homogenate, 4MU-glucoside fluorescence;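 also: potency is read from the fitted curve at half-maximal effect; 0% = full enzyme activity and -100% = no enzyme basal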
GRP78 ERSR act: induces the endoplasmic reticulum stress response in human glioma cells | U87-MG GRP78 promoter luciferase reporter, 16 h | hit rate 0.02% among 420,000 | Potency, µM, for inactives: at the top dose activation, most hits filed as activators; also: potency is read from the fitted curve at half-maximal effect; series mostly up to about 76 µM; % of control where 0% means no effect; nearly all actives have a fitted effect of over 35% in size
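Stably transfected U87-MG glioma cells carrying a GRP78-based luciferase sensor; 16 h compound incubation. Luminescence end-point read 10 min after Bright-Glo addition at room temperature.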
CBFb-RUNX1 inh: CBF-beta/RUNX1 interaction disruption; AlphaScreen CBFb-His/RUNX1-biotin binding, biochemical; Potency, µM (top dose mostly 59.8 µM), inactives show top-dose activity, negative = inhibition, hits mostly inhibitors; 230,000 tested, under 10 active; AID 1477; also: % of control where 0% means no effect
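Proteins preincubated together for 20 min at RT before compound addition; 15 min later, nickel and streptavidin beads were added and left 90 min prior to AlphaScreen measurement.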
ClpP mod: qHTS Assay for Activators of ClpP; ATP-dependent Clp protease proteolytic subunit (Bacillus subtilis (strain 168)), P80244; purified B. subtilis ClpP, FRET peptide cleavage, 20 min; Potency, µM (series often up to 57.5 µM), inactives show top-dose activity change, negative = active; hit rate 1.9% among 340,000; active = well fitted falling curve with a large enough effect; inconclusive = small, poorly fitted or top-dose-only effect; inactive = no such curve, though single readings can be large or run the other way; also: potency is read from the fitted curve at half-maximal effect; the source files actives as falling curves though it sought activators and does not explain the sign; nearly all actives have a fitted effect of over 65% in size
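FRET quenching reversal measured ClpP activation: 10 microg/mL B. subtilis ClpP at pH 8 with the FRET-FV decapeptide, read at 430 nm after 320 nm excitation. The 20-min minus 0-min signal was scaled between DMSO/no-enzyme wells and ADEP (5.8 microM final).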
Integrin act MD: integrin-mediated muscular dystrophy alleviation activation | alpha7betagal myoblasts, beta-gal FDG fluorescence, 48 h | Potency, µM (titrated, usually from 38.3 µM), for inactives: top-dose activation, hits mostly activators | hit rate 0.064% among 350,000;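 also: potency is read from the fitted curve at half-maximal effect; 100% = response of the positive control SU9516; nearly all actives have a fitted effect of over 60% in size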
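alpha7betagal+/- myoblasts (passage 13, 250/well) treated 48 h at 37C with compounds at 1:260 dilution of DMSO stock. Lysed, then beta-galactosidase activity read as FDG fluorescence (ex 480/em 540) after 30 min, with pre-read for autofluorescence.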
* marks the source's active call; other numbers are inactive results; ? = inconclusive; · = not tested or not shown. The entries come from a sample that favours hits as a whole. Unless noted, calls follow the shape of the dose curve; as a rule, active = well fitted curve in the direction sought with a large enough effect; inconclusive = small, poorly fitted or top-dose-only effect, or another doubt; inactive = no such curve, though single readings can be large; an effect the other way counts as inactive or inconclusive.

SMILES | Anesthetic bind | N370S GC | GRP78 ERSR act | CBFb-RUNX1 inh | ClpP mod | Integrin act MD
CCOC(=O)c1sc(NC(=O)c2cccs2)cc1C | 265% | -16% | -2% | 10% | -8% | -5%
CCOC(=O)c1ccc(Nc2nc(-c3cccnc3)nc3ccccc23)cc1 | -6% | -14% | -2% | -3% | 28µM* | -2%
Cc1cc(C)c(S(=O)(=O)ON2C(=O)c3ccccc3C2=O)cc1C | -3% | -1% | -10% | -2% | 8.9µM* | -23%
Cc1ccccc1CN1CCc2nnc(C(C)NC(=O)c3cc(F)ccc3F)n2CC1 (stereo not drawn) | · | · | -4% | · | · | ·
COc1cc(=O)n2c(c1C(=O)N(C)Cc1cscn1)CCN(Cc1c(C)[nH]c3ccccc13)CC2 | · | · | 4% | · | · | ·
O=C(NCc1ccccc1Cl)c1cc2cccc3c2n1CCS3 | 91% | · | -4% | · | 28µM* | ·
CCOCCCNC(=S)N(Cc1ccccc1)Cc1nc2ccccc2c(=O)[nH]1 | -10% | 5% | -2% | -10% | 0% | 24%
O=C(Nc1ccc2oc(-c3ccccc3F)nc2c1)c1ccc2c(c1)OCCO2 | -8% | 27% | 3% | 2% | 28µM* | -3%
Oc1ccccc1CNc1ccc(Br)cn1 | ? | -23% | -3% | 3% | 3.2µM* | -66%
Cc1cc(N(C)C)c(C)cc1/C=C/c1ccnc2ccccc12 | · | · | 13% | · | 2% | ·
Cc1noc(Cn2c(=O)c3cc4c(cc3n(CC(=O)Nc3ccccc3Br)c2=O)OCO4)n1 | 12% | · | -3% | · | 11µM* | ·
COc1cc(CNc2nc(C)c(-c3ccn(CC4CCCN(C)C4)n3)s2)ccc1F (stereo not drawn) | · | · | -1% | · | · | ·
O=C(Nc1ccc(S(=O)(=O)Nc2nccs2)cc1)c1ccccc1OC(F)F | · | · | 0% | · | -3% | 10µM*
COc1ccccc1NC1=C(C)C(=O)CC1 | -11% | -1% | 3% | 10% | 1% | ?
CCc1nc2cc(C(=O)N(C)CC3CCCN(C)C3)cc(NC(=O)c3ccccc3OC)c2n1C (stereo not drawn) | · | · | -5% | · | · | ·
Cc1cccc(NC(=O)c2nc[nH]c2C(=O)N[C@@H](C)C(=O)OC(C)(C)C)c1 | 18µM* | ? | -3% | 16% | 1% | -21%
C=CCn1c(=N)c(C(=O)NCCCOC)cc2c(=O)n3cc(C)ccc3nc21 | 193% | 2% | -6% | -1% | -19% | -12%
COc1cc2c3nnc(-c4ccc(F)cc4)c-3cn(Cc3ccc(C)cc3)c2cc1OC | 59% | -2% | -8% | 17% | 20µM* | -12%
Cc1cnc(/C=C/c2ccc(N(C)C)cc2)cn1 | · | · | -5% | · | 5% | ·
COc1ccc2oc(C(=O)OCC(=O)NC3(C#N)CCCC3)c(C)c2c1 | · | -2% | 0% | · | 25µM* | 6%
CCn1cc(S(=O)(=O)c2ccccc2)c(=O)c2cc(F)c(N3CCCC3)cc21 | -5% | · | -5% | · | 25µM* | ·
CO[C@H]1[C@H](NC(=O)c2ccsc2)c2ccccc2C12CCN(Cc1cnn(C)c1C)CC2 | · | · | -3% | · | · | ·
CC(Nc1oc(-c2ccco2)nc1C#N)c1ccccc1 (stereo not drawn) | -10% | -8% | -3% | 1% | 7.9µM* | 15%
CCNC(=O)[C@@H]1CCCN1C(=O)[C@H](CCCN=C(N)N)NC(=O)[C@H](CC(C)C)NC(=O)[C@@H](Cc1c[nH]c2ccccc12)NC(=O)[C@H](Cc1ccc(O)cc1)NC(=O)[C@H](CO)NC(=O)[C@H](Cc1c[nH]c2ccccc12)NC(=O)[C@H](Cc1cnc[nH]1)NC(=O)[C@@H]1CCC(=O)N1 | · | · | -12% | · | · | ·
Cc1cccc(C)c1Nc1ncnc(N)c1[N+](=O)[O-] | -9% | 1% | -4% | -1% | -1% | -11%
SMILES | Anesthetic bind | N370S GC | GRP78 ERSR act | CBFb-RUNX1 inh | ClpP mod | Integrin act MD
COC(=O)c1c(OCc2cccnc2)cc(=O)n2c1CCN(C(=O)c1cccc(N(C)C)c1)CC2 | · | · | -5% | · | · | ·
CCCCC(=O)NCc1ccc(Cl)cc1 | 9% | 2% | -4% | 2% | 20µM* | 4%
O=C(OCn1nnc2ccccc2c1=O)C1CCCCC1 | 40µM* | 4% | -2% | -5% | -1% | -1%
CNc1ccc(/C=C2\C=Cc3ccccc32)cc1I | · | · | 3% | · | -2% | ·
CCOC(=O)c1c(-c2ccccc2)oc2ccc(OC)cc12 | -15% | -3% | -1% | ? | 10µM* | 9%
CCc1ccc(-n2nc(CO)c(C(=O)NCc3cccnc3)n2)cc1 | -2% | · | 0% | · | ? | ·
O=C(OCC(COC(=O)c1cccnc1)(COC(=O)c1cccnc1)COC(=O)c1cccnc1)c1cccnc1 | · | · | -2% | · | · | ·
COc1ccc(NC(=O)C(=O)NCC(=O)Nc2cc(OC)ccc2OC)cc1 | -7% | -7% | -6% | · | 10µM* | -2%
CCOC(=O)c1cc(C#N)c(SC(C(=O)N2CCCCC2)c2ccccc2)nc1C (stereo not drawn) | · | · | -3% | · | -7% | ·
O=C(Nc1ccccc1F)c1cnn2c1NC(=C1CC1)C=C2C(F)F | · | · | · | · | -1% | ·
C=CCn1c(=NC(=O)c2ccco2)sc2cc(C(=O)OC)ccc21 | -12% | -17% | 3% | 0% | 22µM* | 12%
COc1cccc(C(=O)Nc2nc(-c3ccc(S(=O)(=O)N4CCOCC4)cc3)cs2)c1 | 3% | -3% | -3% | -2% | ? | 5%
CC(=O)N=c1sc2ccccc2n1C | -11% | 6% | -1% | 0% | 1% | 13%
CCN(CC)c1ccccc1/C=C/[n+]1ccc(CCCCI)c2ccccc21 | · | · | -11% | · | -2% | ·
CN(C)S(=O)(=O)c1ccc(N2CCCC2)c(C(=O)Nc2nc3c(ccc4ccccc43)s2)c1 | 87% | -9% | -3% | 3% | 28µM* | 31%
O=C(CNC(=O)c1ccc(Br)o1)NNC(=O)c1ccc(Cl)cc1 | · | · | -5% | · | 22µM* | 11%
COc1ccccc1CNC(=O)c1ccccc1N | -17% | 1% | 1% | -2% | 10µM* | 24%
COc1cccc2cc(C(=O)N3CCCCC3C)c(=O)oc12 (stereo not drawn) | 0% | 5% | 4% | -6% | 4% | 0%
C[n+]1ccc(/C=C/c2ccc([N+](C)(C)C)cc2)c2ccccc21 | · | · | -8% | · | -8% | ·
Cc1cc(=O)oc2c(O)c(O)ccc12 | 4% | -13% | 28µM* | · | -4% | ·
